Screening data (PubChem BioAssay)
In the library only some 1.2% were active in any assay of this set; here they are far more common.
NPR1 activator = GC-A stimulated cGMP production enhancers – HEK293 GC-A cells, cGMP TR-FRET, EC30 ANP, primary screen. 0% at EC30 ANP, 100% saturating ANP. AID 1671463, 2021. Atrial natriuretic peptide receptor 1 (Homo sapiens), P16066. activation, % at 10 µM. 370,000 tested, 0.14% active; in the data active = activation above about 40%
Target sequence (P16066 whole entry, looked up): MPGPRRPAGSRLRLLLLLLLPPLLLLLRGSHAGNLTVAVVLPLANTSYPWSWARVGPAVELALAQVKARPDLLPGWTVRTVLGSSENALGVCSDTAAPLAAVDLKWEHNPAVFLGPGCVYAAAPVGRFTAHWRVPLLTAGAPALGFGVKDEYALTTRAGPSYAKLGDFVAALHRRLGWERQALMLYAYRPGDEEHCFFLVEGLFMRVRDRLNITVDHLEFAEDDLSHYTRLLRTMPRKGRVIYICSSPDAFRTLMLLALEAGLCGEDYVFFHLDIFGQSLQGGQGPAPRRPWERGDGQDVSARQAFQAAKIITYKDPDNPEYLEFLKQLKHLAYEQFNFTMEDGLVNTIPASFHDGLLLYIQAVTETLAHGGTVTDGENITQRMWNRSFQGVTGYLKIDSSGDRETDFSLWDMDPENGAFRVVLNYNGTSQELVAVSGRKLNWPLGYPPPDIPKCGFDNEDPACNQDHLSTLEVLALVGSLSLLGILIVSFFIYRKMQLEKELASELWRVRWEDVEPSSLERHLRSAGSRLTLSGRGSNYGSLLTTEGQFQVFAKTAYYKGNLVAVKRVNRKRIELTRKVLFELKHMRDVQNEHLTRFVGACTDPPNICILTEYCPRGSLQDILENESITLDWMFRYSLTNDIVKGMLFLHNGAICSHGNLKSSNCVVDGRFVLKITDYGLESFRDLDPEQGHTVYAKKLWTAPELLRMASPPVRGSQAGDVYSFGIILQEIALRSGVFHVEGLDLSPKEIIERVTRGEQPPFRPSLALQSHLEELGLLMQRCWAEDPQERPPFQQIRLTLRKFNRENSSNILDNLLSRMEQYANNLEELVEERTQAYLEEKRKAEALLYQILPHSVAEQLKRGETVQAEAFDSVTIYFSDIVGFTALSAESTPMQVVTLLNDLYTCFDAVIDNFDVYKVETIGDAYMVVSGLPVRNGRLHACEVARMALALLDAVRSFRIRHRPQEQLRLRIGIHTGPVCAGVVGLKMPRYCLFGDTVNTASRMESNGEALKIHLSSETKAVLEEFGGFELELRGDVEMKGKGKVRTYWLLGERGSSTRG
GC-B act = human GC-B receptor activators, primary screen, HEK293 GC-B cells, cGMP TR-FRET, EC30 CNP. 0% at EC30 CNP, 100% saturating CNP. activation, % at 10 µM. 370,000 tested, 0.11% active;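 active = activation at 10 µM reaching about 35% in either raw or pattern-adjusted values, limit read from the data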
PLC-gamma1 inh = PLC-gamma1 enzyme inhibitors, primary screen, biochemical, fluorescence, purified enzyme. 1-phosphatidylinositol 4,5-bisphosphate phosphodiesterase gamma-1 (Homo sapiens), P19174. fluorogenic substrate. inhibition, % at 12.2 µM. 370,000 tested, 0.84% active; in the data active = inhibition above about 9.5%
PLCb3 inh = human PLC-beta3 inhibitors, primary screen, biochemical, fluorescence; Purified PLC-beta3, fluorogenic substrate; inhibition, % at 12.2 µM; 370,000 tested, 0.18% active; AID 720704, 2013; in the data active = inhibition above about 11%;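 note: 0% = median of compound wells on plate and 100% = full blocker control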
The depositor's hits bear a star; i = inactive.

SMILES	NPR1 activator	GC-B act	PLC-gamma1 inh	PLCb3 inh
Clc1ccc(-c2nc3ncccn3c2Nc2ccc3c(c2)OCCO3)cc1	44.6*	41.6*	-2.2	-3.1
Cc1c(N=C2N=C(NC(=O)NC(C)(C)C)c3ccccc32)c(=O)n(-c2ccccc2)n1C	83.8*	1.1	-2.4	-2.6
CCn1c(COc2ccc(C)cc2)nnc1SCc1ccc(C#N)cc1	1.9	0.6	-0.1	-1.7
Cc1ccc(CNc2nc(-c3cccnc3)nc3ccccc23)cc1	56.1*	56.9*	-10.4	-21.3
CC(=O)Nc1cc(C(=O)OCC(=O)c2ccc(Cl)cc2Cl)ccc1C	61.4*	4.5	1.4	-0.9
C=CC[C@@H](CC(=O)N[C@H](CO)Cc1ccccc1)C(=O)N[C@H](COC(=O)[C@H](CC=C)CC(=O)OC(C)(C)C)Cc1c[nH]c2ccccc12	-7.3	-1.8	10.3*	4.2
O=c1c(Cl)c(Cl)cnn1Cc1nnc(-c2ccc(Cl)cc2)o1	49.3*	9.1	-2.9	-6.4
CC(C)(C)OC(=O)N(CCc1ccccc1)Cc1cccc(OCc2cccc(NC(=O)c3ccccc3)c2)c1	-0.2	0.5	9.9*	5.8
Brc1cccc(OCCSc2ncccn2)c1	6.1	2.2	0.2	0.3
O=C1[C@@H]2Cc3c([nH]c4ccccc34)C(c3ccc(Cl)cc3)N2C(=O)CN1CCO (stereo partly drawn)	-44.7	-19.7	-3.6	-9.3
O=C(NCCN1CCCCC1)/C(=C/c1ccco1)NC(=O)c1ccccc1	1.3	3.1	2.7	0.0
Clc1ccc(CN2CCC(Cc3ccccc3)CC2)cc1	-1.4	-2.6	10.8*	5.9
Cn1c(N)c(C(=O)COC(=O)c2cc(C3CC3)nc3ccccc23)c(=O)n(C)c1=O	5.6	36.2*	2.5	4.7
N#Cc1c(SCc2ccccc2)nc(N2CCOCC2)c2c1CCCC2	35.0	37.5*	-11.5	-16.5
COc1ccc(NC(=O)COc2ccc(CNCCCN3CCOCC3)cc2OC)cc1	4.2	-7.5	10.2*	6.4
c1cncc(-c2nc(NCc3ccc4c(c3)OCO4)c3ccccc3n2)c1	52.5*	59.1*	-2.5	-13.8
O=C1C(SCCO)=C(SCCO)C(=O)c2ccccc21	50.5*	-6.7	-3.6	-17.7
CCOCCCNC(=S)N(Cc1ccccc1)Cc1nc2ccccc2c(=O)[nH]1	-0.8	3.2	-30.2	-40.3
COc1ccc2oc(C(=O)Nc3nc4ccccc4[nH]3)c(C)c2c1	-5.9	-1.9	-96.9	-140.2
CCc1cc(C(=O)NNC(=O)CCN2CCN(c3ccccc3)CC2)sc1C	-0.9	2.1	0.8	-7.4
COc1ccc(CC(=O)OCC(=O)N2CCCC(C)C2)cc1 (stereo not drawn)	0.2	-4.4	0.4	-6.1
Cc1ccc(C)c(OCC(=O)Nc2ccc3c(c2)OCO3)c1C	0.9	-5.3	11.6*	-1.0
Cn1c(=O)c2c(nc(N/N=C3\CCCc4ccccc43)n2Cc2ccc(F)cc2)n(C)c1=O	33.9	49.6*	-1.6	-0.3
Cc1cc(C)nc(SCCN2CCCCC2)n1	0.0	1.2	12.6*	-9.0
N#CC1(NC(=O)CSc2nnc(Cc3ccccc3)o2)CCCCC1	2.4	1.1	-0.3	-4.6
SMILES	NPR1 activator	GC-B act	PLC-gamma1 inh	PLCb3 inh
O=C(O)[C@H]1CCCN1C(=O)c1ccccc1N1C(=O)[C@@H]2Cc3c([nH]c4ccccc34)C(c3cccc(Cl)c3)N2C1=O (stereo partly drawn)	22.3	35.2*	-49.7	-67.5
O=C(c1ccc(COc2ccc(F)cc2)o1)n1cccn1	44.7*	-6.7	1.8	-0.1
CC(C)C(c1nnnn1Cc1ccccc1)N(Cc1ccco1)Cc1cccs1 (stereo not drawn)	-4.5	-4.9	-0.4	-0.3
Cc1ccc([C@@H]2[C@@H]3C(=O)N(c4ccccc4)C(=O)[C@@H]3[C@]3(C)C(=O)N(Cc4ccc(-c5ccccc5)cc4)CC(=O)N23)o1	49.1*	0.3	-3.2	-3.3
Cc1ccc(-c2nc3ncccn3c2Nc2ccc3c(c2)OCCO3)cc1	41.4*	44.1*	-7.7	-7.7
NC(=O)CC[C@@H]1NC(=O)[C@H](CO)NC(=O)c2cc([N+](=O)[O-])cc(I)c2OCC[C@@H](C(N)=O)NC1=O	3.2	3.5	14.3*	9.5
CCOC(=O)C1(Cc2cccc(Cl)c2)CCCN(C(=O)CCSC)C1 (stereo not drawn)	-1.2	-3.7	-3.4	-4.8
COC(=O)N/N=C\c1cccc(OC(=O)c2cccs2)c1	3.3	-2.1	-0.8	2.3
CCCNC(=O)c1cc(C2CCCCN2C(=O)c2cc(OC)c(C)c(OC)c2)on1 (stereo not drawn)	-0.9	3.4	3.3	0.4
C1CCc2c(c(N3CCOCC3)nc3sc4c(N5CCOCC5)nnnc4c23)C1	2.9	-3.4	4.8	0.8
Cn1c(=O)c2cc(NC(=O)Cc3cccnc3)ccc2n1-c1ccc2ccccc2c1	47.2*	67.8*	-234.7	-306.8
CC12CCC(=O)N1C(C(=O)Nc1nc(-c3ccc(F)cc3)cs1)CS2 (stereo not drawn)	45.9*	3.8	-6.0	-11.1
Brc1ccccc1Cn1c(-c2cscn2)nc2ccccc21	36.2	39.0*	2.2	2.2
Cc1cccc(OC(=O)c2sc(Cl)nc2C)c1	56.0*	6.2	-1.2	2.5
c1ccc(-c2cc3c(N4CCN(c5ncccn5)CC4)ncnc3s2)cc1	51.7*	5.4	-31.3	-34.9
O=C(OCC#CCSc1nnc(-c2ccccc2Cl)o1)c1ccc(F)cc1	-0.3	-2.6	-1.9	-2.6
COc1ccccc1N1CCN(CC(=O)c2ccc(F)cc2)CC1	1.5	3.1	-2.3	-2.0
COc1ccc(C2CC(c3ccccc3)=NN2C(=O)COC(=O)c2cnc(Cl)c(Cl)c2)cc1 (stereo not drawn)	23.5	11.8	-2.2	-0.4
CCN(CC(=O)Nc1ccc(NC(C)=O)cc1)C(=O)C1CC(=O)N(CCc2ccc(OC)c(OC)c2)C1 (stereo not drawn)	9.5	4.0	2.1	-5.5
CCOc1ccc(-n2cc(C(=O)Nc3cccc(Cl)c3)c3cc(OC)c(OC)cc3c2=O)cc1	4.4	14.8	2.1	0.0
CCCn1cnc2c(oc3ccccc32)c1=O	-2.2	0.0	-0.2	-5.9
COc1cc(C2NCC(c3ccc(Cl)cc3Cl)c3c2[nH]c2ccccc32)cc(OC)c1OC (stereo not drawn)	85.6*	-11.3	2.7	-2.2
Cc1ccc(NS(=O)(=O)c2c(C)nc3sccn3c2=O)cc1	-5.4	-7.0	5.4	8.6
CCCCOC(=O)CSc1nnc(-c2ccc(Cl)cc2Cl)o1	66.8*	4.5	-1.7	-3.6
Fc1cccc(CSc2ncnc3c2oc2ccccc23)c1	1.4	-7.3	8.2	5.5
CCOc1ccccc1NC(=O)CSc1nc(=O)n(Cc2ccccn2)c2c1CCC2	-2.2	-2.9	-0.6	-5.0
CCC(C)n1cnc2c(c1=O)c1nc3ccccc3nc1n2Cc1ccc(OC)cc1 (stereo not drawn)	52.9*	53.6*	1.5	-1.5
O=C(NCCCN1CCOCC1)c1cccnc1	2.9	4.5	-1.6	-0.2
